This note sets out measurements from PubChem BioAssay (NCI).

Compounds without any hit were thinned out: in the full panel of roughly 83,000, 20% have a hit.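 Interpretation: 100, growth as untreated; towards 0, rising growth inhibition; 0, no net growth; 0 to -100, cell death. Compounds scoring below 10 were considered active.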 A number with no mark means an inactive call. Calls of active or inactive are those of the source.

Common to all, as to test: NCI-60 one-dose screen, 48 h (100 = growth as untreated, 0 = no growth, -100 = all killed)
For one assay, the system named is NCI-H23 lung. Conditions: 10 µM unless noted.
The next assay concerns NCI-H322M lung. Conditions: 10 µM unless noted.
A further assay relates to HOP-62 NSCLC. Conditions: 10 µM unless noted.
The test system of a further assay is NCI-H460 lung. Conditions: 10 µM unless noted.
Another assay relates to HOP-92 NSCLC. Conditions: 10 µM unless noted.
For a further assay, the system named is A549/ATCC NSCLC. Conditions: 10 µM unless noted.
A further assay concerns 786-0 renal. Conditions: 10 µM unless noted.
In the next assay the test system is COLO 205 colon. Conditions: 10 µM unless noted.
The subject of another assay is DU-145 prostate. Conditions: 10 µM unless noted.
Another assay deals with K-562 leukemia. Conditions: 10 µM unless noted.
The subject of the next assay is MALME-3M melanoma. Conditions: 10 µM unless noted.
A further assay deals with MDA-MB-231 breast. Conditions: 10 µM unless noted.
In another assay the test system is SF-268 CNS. Conditions: 10 µM unless noted.
For another assay, the system named is SF-295 CNS. Conditions: 10 µM unless noted.
The test system of a further assay is SF-539 CNS. Conditions: 10 µM unless noted.
Another assay concerns UACC-257 melanoma. Conditions: 10 µM unless noted.
Another assay concerns M14 melanoma. Conditions: 10 µM unless noted.
The next assay concerns RXF 393 renal. Conditions: 10 µM unless noted.
A further assay deals with NCI-H522 lung. Conditions: 10 µM.

Take `COc1ccc([N+](=O)[O-])c(S(=O)(=O)c2ccc(Cl)cc2)n1`: the growth is 81.9% in the assay with NCI-H23 lung; 106% with NCI-H322M lung; 95.2% with HOP-62 NSCLC; 98.1% in the assay on NCI-H460 lung; 63.1% in the assay on HOP-92 NSCLC; 99.2% in the assay with A549/ATCC NSCLC. Moreover, the growth was 70.1% with 786-0 renal; 25.2% in the assay with COLO 205 colon; 93.2% in the assay with DU-145 prostate; 7.72% (active) with K-562 leukemia; 11.8% in the assay on MALME-3M melanoma; 68.1% with MDA-MB-231 breast. In addition, the growth is 92.4% in the assay on SF-268 CNS; 95.3% in the assay on SF-295 CNS; 82.8% with SF-539 CNS; 94.9% in the assay on UACC-257 melanoma; 60.5% in the assay with M14 melanoma.

With `CC[C@@H](C)/C=C(C)/C=C/C(=O)c1c(O)c(-c2ccc(O)cc2)cn(OC2CC(=O)CCC(C)OC(=O)CC2O)c1=O` (stereo not given in full), the growth is 26.8% with NCI-H23 lung; 5.13% (active) in the assay with NCI-H322M lung; 7.07% (active) in the assay on HOP-62 NSCLC; -19.6% (active) in the assay with NCI-H460 lung; 57.7% in the assay on HOP-92 NSCLC; 17.9% in the assay on A549/ATCC NSCLC. Also, the growth was -6.82% (active) in the assay on 786-0 renal; 4.8% (active) in the assay with DU-145 prostate; 13.8% with K-562 leukemia; 42.6% in the assay on MDA-MB-231 breast; 33.6% in the assay with RXF 393 renal; -7.36% (active) in the assay on SF-268 CNS. In addition, the growth with SF-295 CNS is -22% (active); in the assay with SF-539 CNS, -4.57% (active); in the assay on UACC-257 melanoma, -2.46% (active); in the assay with M14 melanoma, -13.7% (active).

On to `COc1ccc(C(=O)COc2ccc(/C=C3\Oc4ccc5ccccc5c4C3=O)cc2)cc1`, for which the growth in the assay with NCI-H23 lung is 90.7%; with NCI-H322M lung, 100%; in the assay with HOP-62 NSCLC, 104%; with NCI-H460 lung, 110%; in the assay on HOP-92 NSCLC it was 94.9%; with NCI-H522 lung it was 64%. Besides, the growth in the assay with 786-0 renal is 106%; in the assay on COLO 205 colon, 121%; with K-562 leukemia it was 83%; in the assay on MALME-3M melanoma, 85.5%; in the assay with MDA-MB-231 breast, 97%; with SF-268 CNS, 104%. Further, the growth is 102% with SF-295 CNS, 72.5% in the assay with SF-539 CNS, 98.3% with UACC-257 melanoma and 99.5% in the assay with M14 melanoma.

In the case of `O=C(CN1CCN(c2ccc(Cl)cc2)CC1)N1CCN(c2nnc(-c3ccc(Cl)cc3)c(-c3ccc(Cl)cc3)n2)CC1`, the growth with NCI-H23 lung is 85%; in the assay with NCI-H322M lung, 77.9%; with HOP-62 NSCLC, 103%; in the assay on NCI-H460 lung, 75.3%; in the assay on HOP-92 NSCLC, 60.1%; with A549/ATCC NSCLC, 15%. Also, the growth is 80.6% in the assay with 786-0 renal; 90.8% in the assay with COLO 205 colon; 87% in the assay with DU-145 prostate; 33% with K-562 leukemia; 114% in the assay on MALME-3M melanoma; 95.1% in the assay with MDA-MB-231 breast. The growth with SF-268 CNS is 83.4%; with SF-295 CNS, 82.3%; in the assay with SF-539 CNS it was 82.3%; with M14 melanoma, 74.3%.

Consider `COc1ccc2[nH]c(=O)c(CNc3ccc(Nc4nccc(-c5ccc(Cl)cc5)n4)cc3)cc2c1`, for which the growth in the assay with NCI-H23 lung was 91.5%; with NCI-H322M lung, 87.6%; in the assay on NCI-H460 lung, 93.7%; in the assay with HOP-92 NSCLC, 87.1%; with NCI-H522 lung, 83.8%; with 786-0 renal it was 98%. The growth was 100% in the assay with COLO 205 colon; 84.8% with DU-145 prostate; 68.6% in the assay on K-562 leukemia; 97.7% in the assay with MALME-3M melanoma; 84.9% in the assay on MDA-MB-231 breast; 101% in the assay on RXF 393 renal. Further, the growth in the assay with SF-268 CNS is 71.9%; in the assay with SF-295 CNS, 110%; in the assay on SF-539 CNS, 104%; with M14 melanoma it was 111%.

`O=C(COc1cccc(/C=C2\Oc3ccc4ccccc4c3C2=O)c1)c1ccc([N+](=O)[O-])cc1`: the growth is 93.8% in the assay with NCI-H23 lung; 106% with NCI-H322M lung; 87.6% in the assay with HOP-62 NSCLC; 100% in the assay with NCI-H460 lung; 81.2% with HOP-92 NSCLC; 35.8% in the assay on NCI-H522 lung. The growth with 786-0 renal was 103%; with COLO 205 colon, 114%; in the assay with K-562 leukemia it was 67.3%; in the assay on MALME-3M melanoma, 67.2%; with MDA-MB-231 breast, 83.3%; in the assay with SF-268 CNS it was 85.6%. The growth with SF-295 CNS was 117%; in the assay on SF-539 CNS it was 46.5%; in the assay on UACC-257 melanoma, 102%; in the assay with M14 melanoma, 79.4%.

On to `COc1ccc(C(=O)COc2cccc(/C=C3\COc4ccc5ccccc5c4C3=O)c2)cc1`, for which the growth with NCI-H23 lung is 59.5%; in the assay with NCI-H322M lung, 147%; with HOP-62 NSCLC, 96.5%; in the assay with NCI-H460 lung it was 62%; in the assay on HOP-92 NSCLC it was 33.8%; with NCI-H522 lung, 44.1%. Besides, the growth in the assay with 786-0 renal was 83%; with COLO 205 colon, 123%; in the assay on K-562 leukemia it was 47.8%; with MALME-3M melanoma, 72%; in the assay on MDA-MB-231 breast, 53.7%; in the assay with SF-268 CNS, 83.8%. Further, the growth with SF-295 CNS was 107%; with SF-539 CNS, 16%; in the assay with UACC-257 melanoma, 79.4%; with M14 melanoma, 91.2%.

For `CCOC1Oc2ccccc2C(=O)/C1=N/c1nccs1` (stereo not given), the growth in the assay with NCI-H23 lung was 95.2%; with NCI-H322M lung, 99.7%; with HOP-62 NSCLC, 92.7%; in the assay on NCI-H460 lung, 106%; in the assay with HOP-92 NSCLC it was -23.6% (active); in the assay on A549/ATCC NSCLC, 111%. The growth in the assay with 786-0 renal was 100%; in the assay on COLO 205 colon, 95.1%; in the assay with DU-145 prostate, 101%; in the assay with K-562 leukemia, 84.9%; in the assay with MALME-3M melanoma it was 51.9%; in the assay on MDA-MB-231 breast, 78.1%. For the same molecule, the growth is 102% with RXF 393 renal; 76.9% in the assay on SF-268 CNS; 93.5% in the assay on SF-295 CNS; 93.9% in the assay with SF-539 CNS; 112% with UACC-257 melanoma.
